# Source: PubChem BioAssay AID720706 (Broad Institute, 2013)
# Hit rate of the full screen: of about 350,000 compounds, about 5,500 (1.6%) were called active.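 How the source made its calls: active means significant combined selectivity score with lowered wild-type GFP, culture density cut under 30%, mutant RFP and density less affected; inactive means any of these conditions unmet.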 Shown is part of a subset that was picked to be rich in actives.
# Assay: reduced GFP signal of wild-type E. coli, primary screen, bacterial rRNA inhibitor project, GFP/RFP fluorescence, OD600, single point (AID 720706)
# Settings: E. coli WT GFP vs humanized-ribosome RFP mutants, 24 h; GFP signal change (wild-type ribosome): stronger effect = lower value, DMSO median 0, no signal -100; OD600 change: measured here: OD600 growth, DMSO median 0, no signal -100; RFP signal change: measured here: RFP humanized mutant strains, DMSO median 0, no signal -100, concentration not given here
Structure (SMILES),GFP signal change (wild-type ribosome),OD600 change [%],RFP signal change [%]
COc1ccc(C(=O)C2CCCN(Cc3ccc4nonc4c3)C2)c(C)c1 (stereo unspecified),-32.5% (active),-18.1,-4.26
CC(C)=N/N=C1/NC(=O)C(Cc2ccccc2)S1 (stereo unspecified),5.19% (inactive),0.06,4.42
CC1CCN(C(=O)CCNC(=O)c2ccccc2)CC1,9.31% (inactive),16.3,-0.0995
CC(CC(=O)O)C(=O)c1ccc(Cl)c([N+](=O)[O-])c1 (stereo unspecified),10.7% (inactive),9.82,-3.76
C[C@H](CO)N1C[C@H](C)[C@H](CN(C)C(=O)C2CC2)Oc2ncc(C#Cc3ccccc3)cc2C1=O,-0.859% (inactive),2.9,-0.79
Cc1ccccc1NC(=O)CCOc1ccccc1,6.54% (inactive),-4.25,2.04
O=C(OCC(=O)c1c[nH]c2ccccc12)c1cccc(O)c1,-42.8% (inactive),-45.1,-14.1
Cn1cc(CCC(=O)NCc2ccc3c(c2)OCO3)c2ccccc21,-21.5% (active),-10.6,2.95
CCc1nc2ccccc2c(C(=O)NCc2ccc(OC)cc2)c1C,-3.42% (inactive),-5.87,-3.53
Cc1ccc(NC(=O)N2CCC(c3nc4c(nnn4Cc4c(F)cccc4Cl)c(=O)[nH]3)CC2)cc1,-32.9% (active),-18.6,-4.28
O=C(COC(=O)Cc1ccc(Cl)cc1Cl)NCc1ccco1,-17.4% (inactive),-6.25,0.815
C[C@H]1CN([C@@H](C)CO)C(=O)c2cc(-c3ccncc3)cnc2O[C@@H]1CN(C)C(=O)C1CCCCC1,0.821% (inactive),4.66,-3.44
CCCNC(=O)c1cc2c(c(-c3cccc(-c4ccc(C#N)cc4)c3)n1)[C@@H](CCO)N(C(=O)CC)C2,-28.9% (active),-16.6,9.41
CN(c1ccc(O)cc1)c1nc(-c2cccnc2)cs1,-12.4% (inactive),-11.5,-4.17
COc1ccc(/C=N/N(C)C2=NS(=O)(=O)c3ccccc32)cc1OC,14.8% (inactive),9.54,-0.4
CCOc1cc(NS(=O)(=O)c2ccc(OC)cc2)c(OCC)cc1NC(C)=O,12.2% (inactive),0.765,1.03

Structure (SMILES),GFP signal change (wild-type ribosome),OD600 change [%],RFP signal change [%]
O=[N+]([O-])c1cc(C(F)(F)F)ccc1NCCc1ccncc1,1.68% (inactive),6.66,-1.21
C[C@H](CO)N1C[C@H](C)[C@@H](CN(C)C(=O)c2ccncc2)Oc2cc(/C=C/c3ccccc3)ccc2S1(=O)=O,-0.655% (inactive),-10,0.748
CCCN(C)C[C@@H]1OCCCC[C@@H](C)Oc2ccc(NC(=O)CCCN(C)C)cc2C(=O)N([C@H](C)CO)C[C@@H]1C,-2.58% (inactive),6.85,-0.525
C[C@@H]1CN(C)C(=O)c2cc([N+](=O)[O-])ccc2O[C@@H]1CN(C)C(=O)OC(C)(C)C,-2.71% (inactive),7.21,-0.0835
COc1ccc(C#Cc2cnc3c(c2)C(=O)N([C@H](C)CO)C[C@H](C)[C@H](CN(C)S(=O)(=O)c2ccc(F)cc2)O3)cc1OC,-1.5% (inactive),6.11,0.148
COc1ccccc1C#Cc1ccc2c(c1)O[C@H](CN(C)Cc1cccnc1)[C@@H](C)CN([C@H](C)CO)S2(=O)=O,-5.86% (inactive),-7.99,4.04
CCOCCCNC(=O)C1(O)c2cc(Br)ccc2NC(=O)N1c1ccc(C)c(C)c1 (stereo unspecified),4.8% (inactive),3.91,0.676
CCc1cc2cc(OC)ccc2nc1SCC(=O)Nc1cc(OC)c(OC)cc1C(=O)O,-19.8% (active),-8.13,-0.961
c1ccc2sc(NN=C3CCCC3)nc2c1,-34.8% (active),-19.9,0.135
COc1ccc2c3c(n(C)c2c1)[C@H](CO)N(S(=O)(=O)c1ccc(C)cc1)CC31CCN(C(=O)c2ccccn2)CC1,-3.17% (inactive),-3.75,3.99
CCC(=O)Nc1ccc2c(c1)OC[C@@H](C)N(CC1CC1)C[C@H](C)[C@H](OC)CN(C)C2=O,1.22% (inactive),-0.6,-0.045
CN(C)c1ccc(/C=C/C(=O)c2ccc(O)cc2)cc1[N+](=O)[O-],-22.5% (active),-13.8,5.33
COC(=O)c1cc2c(N)c(C(=O)c3ccc(Cl)cc3)sc2nc1C(OC)OC,19.9% (inactive),8.88,2.24
CCN(CC)CCN(C(=O)c1ccc(N2C(=O)CCC2=O)cc1)c1nc2cc3c(cc2s1)OCO3,4.92% (inactive),-10.9,-4.79
O=C(COc1ccc(Cl)cc1Cl)N/N=C/c1ccccn1,-7.74% (inactive),-28.8,0.0022
Cc1ccccc1OCCC(=O)OCC(=O)NC(C)c1ccccc1 (stereo unspecified),-11.5% (inactive),-7.58,0.763
